Results on ten molecules are retold here after the supplement of paper PMC13380429.

The test system of assay [1] is Vero E6 infected with SARS-CoV-2. The assay can be described thus: morphology score (similarity to uninfected cells); higher = more like uninfected cells. Conditions: 24 h.
Assay [2] shares this test system. In words: SARS-CoV-2 infection rate relative to infected DMSO; higher = more infection, active = 60 or less. The following applies: 24 h.

With `O=[N+]([O-])/C=C/c1ccc2c(c1)OCO2` [3,4-methylenedioxy-beta-nitrostyrene] (10 µM), the morphology score in assay [1] amounted to 0.58. In addition, in assay [2], the SARS-CoV-2 infection rate was 41% (active).

For `O=C(O)c1ccc(-c2c[nH]c3ncc(-c4ccccc4)cc23)cc1C1CCCC1` (10 µM), the morphology score in assay [1] was determined as 0.309. Besides, in assay [2], the SARS-CoV-2 infection rate is 89.5% (inactive).

Consider `CCCOCCn1c(=O)c(N2CCN(CCO)CC2)nc2cnc(-c3ccc(OC)nc3)cc21` (10 µM), for which, in assay [1], the morphology score is -0.0795. Also, the SARS-CoV-2 infection rate in assay [2] was 116% (inactive).

Molecule `CN(C)[C@@H](CCOc1cccc2ccccc12)c1ccccc1` [dapoxetine] (10 µM) had a morphology score in assay [1] of 0.467. Also, in assay [2], the SARS-CoV-2 infection rate is 76% (inactive).

`O=[N+]([O-])c1cc([N+](=O)[O-])c(/C=C/c2ccc(Cl)c(Cl)c2)cc1/C=C/c1ccc(Cl)c(Cl)c1` (10 µM) gave a morphology score in assay [1] of 0.192. For the same molecule, in assay [2], the SARS-CoV-2 infection rate is 97.5% (inactive).

`C[C@]12CC[C@H](O)C[C@H]1CC[C@@H]1[C@@H]2CC[C@]2(C)[C@@](O)(c3ccoc3)CC[C@]12O` [rostafuroxine] (10 µM): in assay [1], the morphology score is -0.206. Also, the SARS-CoV-2 infection rate in assay [2] was 118% (inactive).

In turn, `Cc1cccc(/C=N/Nc2cc(N3CCOCC3)nc(OCCc3ccccn3)n2)c1` (10 µM) came in with a morphology score in assay [1] of -0.334. Also, the SARS-CoV-2 infection rate in assay [2] is 43.5% (active).

For the molecule `CC[C@@H](c1ccc(F)c(F)c1)n1c(C(=O)OC)c(-c2ccno2)[nH]c1=S` (10 µM), in assay [1], the morphology score is -0.0397. For the same molecule, in assay [2], the SARS-CoV-2 infection rate is 93.5% (inactive).

The molecule `C[C@H]1[C@H](NC(=O)/C(=N\OC(C)(C)C(=O)O)c2csc(N)n2)C(=O)N1S(=O)(=O)O` [aztreonam] (10 µM) yielded a morphology score in assay [1] of -0.0447. The SARS-CoV-2 infection rate in assay [2] was 94% (inactive).

In assay [1], `CC(O)COC[C@H]1O[C@@H]2O[C@H]3[C@H](O)[C@@H](O)[C@@H](O[C@H]4[C@H](O)[C@@H](O)[C@@H](O[C@H]5[C@H](O)[C@@H](O)[C@@H](O[C@H]6[C@H](O)[C@@H](O)[C@@H](O[C@H]7[C@H](O)[C@@H](O)[C@@H](O[C@H]8[C@H](O)[C@@H](O)[C@@H](O[C@H]1[C@H](O)[C@H]2O)O[C@@H]8COCC(C)O)O[C@@H]7COCC(C)O)O[C@@H]6COCC(C)O)O[C@@H]5COCC(C)O)O[C@@H]4COCC(C)O)O[C@@H]3COCC(C)O` (stereo partly drawn) [hydroxypropyl-beta-cyclodextrin] (10 µM) came in with a morphology score of 0.254. For the same molecule, in assay [2], the SARS-CoV-2 infection rate was 99% (inactive).
